Compounds without any hit were thinned out: in the full panel of roughly 83,000, 20% have a hit.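 Cell lines were cultured in 96-well plates, exposed to a single compound concentration, and assessed for percent growth 48 hours later.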 Values without a mark were called inactive. Calls of active or inactive are those of the source. How the source made its calls: active means growth percent below 10; inactive means the rest.
What was measured:
Experiment in all cases: NCI-60 one-dose screen, 48 h (100 = growth as untreated, 0 = no growth, -100 = all killed)
Details in all cases: 10 µM
NCI-H23 lung = tested on: NCI-H23 lung
NCI-H226 lung = tested on: NCI-H226 lung
NCI-H322M lung = tested on: NCI-H322M lung
HOP-62 NSCLC = tested on: HOP-62 NSCLC
NCI-H460 lung = tested on: NCI-H460 lung
NCI-H522 lung = tested on: NCI-H522 lung
A549/ATCC NSCLC = tested on: A549/ATCC NSCLC
786-0 renal = tested on: 786-0 renal
COLO 205 colon = tested on: COLO 205 colon
DU-145 prostate = tested on: DU-145 prostate

SMILES | growth (NCI-H23 lung) | growth (NCI-H226 lung) | growth (NCI-H322M lung) | growth (HOP-62 NSCLC) | growth (NCI-H460 lung) | growth (NCI-H522 lung) | growth (A549/ATCC NSCLC) | growth (786-0 renal) | growth (COLO 205 colon) | growth (DU-145 prostate)
O=S(=O)(NCCCNc1nccc(-c2c(-c3ccc(F)cc3)nc3sccn23)n1)c1ccc2ccccc2c1 | 66.2% | 57.4% | 49.6% | 81.3% | 22.7% | 46.2% | 28.9% | 55.5% | 10.1% | 46.4%
O=C1NC(=O)c2ncccc21 | 101% | 96.3% | 106% | 109% | 111% | 171% | 98.8% | 102% | 114% | 113%
N=C(N)c1ccc(-c2ccc(-c3cccs3)s2)cc1 | 83.8% | 82.3% | 2.2% (active) | 86.6% | -72.4% (active) | 76.4% | -44.8% (active) |  | -96.6% (active) | 0.967% (active)
Cc1ccc(C(=O)N2C/C(=C/c3ccccc3)C(=O)/C(=C/c3ccccc3)C2)cc1 | 78.6% | 71.2% | 80.5% | 76.9% | 90% | 69% | 84% | 53.6% | 76.7% | 58.3%
COc1cc(/C=C/C(=O)c2ccc(Cl)cc2)ccc1OS(=O)(=O)c1ccc(C)cc1 | 99.3% | 98.5% | 96.7% | 95.1% | 103% | 81.7% | 99.9% | 102% | 110% | 105%
O=C(CCCCCCC(=O)Nc1cccnc1)NO | 57.9% | 86.5% | 27.7% | 39.5% | 39.9% | -12.8% (active) | 66.2% | 70.4% | 113% | 40.1%
CCCCN(CCCC)c1cc(C(=O)CCCCCN)c2ccccc2n1 | 94.5% | 93% | -30.8% (active) | 110% | 31.8% | 76.9% | -31.8% (active) | 38.8% | 17.4% | -81.1% (active)
CCN(CC)CCSCCCNc1c2ccc(Cl)cc2nc2ccc(OC)cc12 | -30.8% (active) | 48.7% | -35.6% (active) | -31.6% (active) | -39.7% (active) | -79.1% (active) | -29.5% (active) | -37.3% (active) | -82.9% (active) | 1.82% (active)
CSC1=NCCCC1 | 112% | 97.3% | 113% | 112% | 108% | 102% | 102% | 111% | 113% | 118%
CN(C)CCN1C(=O)c2cccc3c(-c4ccc5ncn(C6CCCCC6)c5c4)ccc(c23)C1=O | 30.5% | 25.1% | 25.3% | 23.4% | 1.4% (active) | 4.65% (active) | 3.34% (active) | 19.1% | 8.59% (active) | 27%
COc1ccc2c(c1)N(CCO)C1=C(C(=O)OC1)C2c1ccccc1 (stereo unspecified) | 35.1% | 36.3% | 41.7% | 24% | 9.29% (active) | -24.9% (active) | 46.6% | 37.9% | 8.42% (active) | 16.4%
COc1cc(Cl)cc(-c2nn(-c3cccc(NC(=O)c4ccc(Cl)c(Cl)c4)c3)cc2-c2ccncc2)c1 | 75.3% | 66.3% | 84.5% | 105% | 65.2% | 53.7% | 59.7% | 74.1% | 81.5% | 88.5%
CN(C)CCS(=O)(=O)CCN(C)C | 107% | 105% | 113% | 108% | 97% | 117% | 106% | 98.7% | 105% | 103%
N#Cc1cccc(OCc2nc(N)nc(N)c2-c2ccc(Cl)c(Cl)c2)c1 | 32.9% | 46.7% | 24.7% | 35.9% | 11.5% | 8.77% (active) | 7.65% (active) | 19.4% | 34.1% | 25.3%
Cc1cc(C)c(NC(=O)c2sc3nc4c(cc3c2N)C(=O)CCC4)c(C)c1 | 33% | 77.1% | 56.3% | 36.9% | 6.43% (active) | -14.7% (active) | 23% | 30.4% | -6.14% (active) | 10%
COC(=O)c1ccc(=O)oc1 | 93% | 101% | 106% | 96.1% | 110% | 99.9% | 101% | 99.4% | 119% | 114%
O=C(NN1C(=O)CSC1c1ccc(Cl)cc1)c1cccnc1 (stereo unspecified) | 86.8% | 249% | 98.9% | 93.7% | 103% | 87.1% | 113% | 92% | 110% | 52.2%
O=C1NC(=O)N(Cc2ccccc2)CC1Br (stereo unspecified) | 52.6% | 83.2% | 104% | 79.2% | 96.7% | -9.22% (active) | 102% | 63% | 64.9% | 104%
NC(=O)CC1(c2ccccc2)CCCCC1 | 103% | 110% | 90.9% | 102% | 104% | 96% | 116% | 97.1% | 103% | 107%
Cc1ccc2oc3nc(C)c(C(=O)NCc4ccccc4)cc3c(=O)c2c1 | 83.8% | 104% | 76.8% | 100% | 41.4% | 76.7% | 73.5% | 55.6% | 23.8% | 86.9%
O=C(Nc1ccc(Cl)c(Cl)c1)Nc1c(Oc2ccc(Cl)c(Cl)c2)ccc(Cl)c1S(=O)(=O)O | 39.5% | 66% | 50.8% | 49.4% | 9.02% (active) | -1.66% (active) | 37% | 35% | -13.9% (active) | 21.1%
COc1ccc(-c2nn(-c3cccc(NC(=O)c4cccc(C(F)(F)F)c4)c3)cc2-c2ccncc2)cc1Cl | 52% | 52.1% | 47.3% | 41.9% | 8.19% (active) | -20.1% (active) | 19.8% | 17.1% | 17.3% | 50.5%
c1ccc(CO[C@H]2CO[C@H]3[C@@H]2OC[C@H]3OCc2ccccc2)cc1 | 107% | 101% | 101% | 97.7% | 110% | 100% | 111% | 104% | 100% | 119%
C=C(NC(=O)C(=C)NC(=O)c1csc(C2=NC3c4csc(n4)C4NC(=O)c5csc(n5)C(C(C)(O)C(C)O)NC(=O)C5CSC(=N5)/C(=C/C)NC(=O)C(C(C)O)NC(=O)c5csc(n5)C3(CC2)NC(=O)C(C)NC(=O)C(=C)NC(=O)C(=C)NC(=O)C(C(C)C)NC2C=Cc3c(C(C)O)cc(nc3C2O)C(=O)OC4C)n1)C(N)=O (stereo unspecified) | 11.1% | -26.3% (active) | 45.9% | 2.24% (active) | 1.43% (active) | -39.1% (active) | 31.7% | -10.4% (active) | -70.2% (active) | -23% (active)
c1ccc2c(c1)oc1c3c(ccc12)NCCC3 | 86% | 90.9% | 91.8% | 97.6% | 99% | 80.9% | 90.3% | 90.5% | 114% | 103%
CCCC(F)C(=O)O (stereo unspecified) |  | 114% | 90.9% | 113% | 106% | 89.5% | 92% | 97.2% | 108% | 117%
CCCCCCNC(=O)Oc1ccc(/C(=C(/CC)Cc2ccccc2)c2ccc(OCCN3CCCCC3)cc2)cc1 |  | 88.6% | 91.4% | 86.6% | 73.4% | 77.9% | 76.7% | 78.6% | 51.4% | 96.6%
O=C(NC(Cc1ccc(O)cc1)C(=O)N=Nc1c(O)[nH]c2ccccc12)c1ccccc1 (stereo unspecified) |  | 100% | 102% | 93.3% | 107% | 97.1% | 99.5% | 98.9% | 109% | 108%

— PubChem BioAssay (NCI)
